In the OligoGym collection:

Target: MYCBPAP
Test: pooled miR-30 sensor sort-seq; sequence = guide strand
Settings: shRNA
Further: reference of the scale not given here.

Sequence	sensor-assay potency score (higher = more potent)
TTTTCTTTGACATTCTCTGAGG	-0.601
TTGTAGGACATTGCTAACAGGT	-0.808
TTCTTTGTCTTTGATCCCCAGT	-0.525
TTGTGCTTCTTGCTGTTGGGAC	-0.31
TTTCTTGTCTTCTTTGTCTTTG	-0.276
TAGATCAGAAACAGACTCCGAT	0.675
TGCAATTCTCTTAAAATCCTGG	-0.695

Target: MYCL1
Test: as above
Settings: shRNA

Sequence	sensor-assay potency score (higher = more potent)
TTCTTTTCTGCAACTGCTGCTG	-0.121
TCATTCTCCGAGTCGCTTGGGC	-0.392
TCAATTTCTTCATTCTCCGAGT	0.102
TCTTTTCTGCAACTGCTGCTGC	0.0557
AATTCTTTTCTGCAACTGCTGC	-0.74
ATCAATTTCTTCATTCTCCGAG	0.219
TTCTTCCAGATGTCCTCGCTGG	-0.137
ATAGTCGTAGAAATAGTGCTGG	0.222
TTAGGATCACTACTTTGGGGGC	-0.971
TTTCTCTGTAGCCATCCTCTTC	-0.97
TTGCTTAGGATCACTACTTTGG	-0.448
TAGTCGTAGAAATAGTGCTGGT	-0.671

Target: MYH14
Test: as above
Settings: shRNA

Sequence	sensor-assay potency score (higher = more potent)
TTCCTCTGCCTCCTCGTCGGAT	-1.06
TCATCTGCCATCTCATCCCGGT	-0.0949
TAGAGCTGTCCCACTGTCCGGA	0.0775
TTGGTGTTTTCCGTCTTCCCAG	-1.05
TTGAGGCGCAGAACCAGCCAGC	-0.999
TTGTCATTCTTCACTGTCTTGG	-0.287
TGTCAGGATCTCGTATCGCTGC	-0.48
TTCACCTTGGTAAACAGCCGCC	-0.755
TCTGGTCTCTTGCTCTAGCTGC	-0.396
TAGTGGAGAACACTGAAGTCGG	-0.73
TTGTAGTCGACCTTGCCCGCGT	-0.308
TTTCCGTCTTCCCAGCTCCAGA	-1.5

Target: MYL4
Test: as above
Settings: shRNA

Sequence	sensor-assay potency score (higher = more potent)
TCTATCTTTACACTCTTGGGGT	0.0138
TATCTTTACACTCTTGGGGTCA	-0.527
TCTTGACATTCATCTCTTCAGG	-0.927
AAGTCTATCTTTACACTCTTGG	-0.446
TCTTCATCTCTCCAGTCGGGGT	-1.55
TTGAACTCTTCAATCTGGTCGG	0.391
ATCTTCATCTCTCCAGTCGGGG	-0.885
TCGGCAGTGAAGTCTATCTTTA	-1.13
TGAACTCTTCAATCTGGTCGGC	0.0317
